The values below come from PubChem BioAssay (NCATS).

Results filed as inconclusive are left out. Values without a mark were called inactive. Calls of active or inactive are those of the source. Calls follow the shape of the dose curve; as a rule, active = well fitted cell-killing curve with a large enough effect; inconclusive = small, poorly fitted or top-dose-only effect, or effect the other way; inactive = flat fitted curve, though single readings scatter.
% is scaled to controls: 0 for no effect and ±100 for the full control effect.

The assay deals with Tov112D. The assay is described as follows: Primary qHTS to identify gynecologic anti-cancer compounds using libraries of approved drugs and bioactive compounds (AID 1345084). Also: nearly all actives have a fitted effect of over 55% in size. To be noted: Gynecologic cancer cell panel viability, ATPlite luminescence, 48 h; series mostly up to 57.5 µM; activity change, negative = cytotoxicity: at the top concentration. The procedure, abridged: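 Cytotoxicity screen measuring ATP content by luciferase luminescence. Each compound is applied at five concentrations for 48 h at 37 C with 5% CO2.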
On the technique in general: Quantitative high-throughput screening tests each substance at several concentrations.
Regarding `CN(C)c1ccc(C2Nc3ccc4ccccc4c3C3=C2C(=O)CC(C)(C)C3)cc1Br` (configuration not stated), the “activity change, negative = cytotoxicity” value was -2.83%.

For the compound `COc1ccc2nc(S(=O)Cc3ncc(C)c(OC)c3C)[nH]c2c1` (configuration not stated), the “activity change, negative = cytotoxicity” value was -19.2%.

For `CCC(C)n1ncn(-c2ccc(N3CCN(c4ccc(OC[C@H]5CO[C@](Cn6cncn6)(c6ccc(Cl)cc6Cl)O5)cc4)CC3)cc2)c1=O` (some centres not stated), the Potency result was “inactive”.

For the compound `Cc1ccnc(NS(=O)(=O)c2ccc(NC(=O)Nc3ccc(S(=O)(=O)Nc4nccc(C)n4)cc3)cc2)n1`, the “activity change, negative = cytotoxicity” value was 4.07%.

Turning to `OC(CN1CCC(Cc2ccc(F)cc2)CC1)c1ccc(Cl)cc1` (configuration not stated), the “activity change, negative = cytotoxicity” value is -0.731%.

Take `NC(=O)c1cnccn1`: the “activity change, negative = cytotoxicity” value was -17.6%.

On to `CC[C@@H](C)[C@H](NC(=O)[C@H](CC1CCCCC1)NC(=O)c1ccno1)C(=O)N1CCC2(CCc3ccccc32)CC1`, for which the “activity change, negative = cytotoxicity” value was -1.85%.

`C[C@@H]1CN(Cc2ccc(F)cc2)[C@@H](C)CN1C(=O)c1cc2c(C(=O)C(=O)N(C)C)cn(C)c2cc1Cl`: the “activity change, negative = cytotoxicity” value was 3.12%.

On to `Cc1cn[nH]c1`, for which the “activity change, negative = cytotoxicity” value is 2.48%.

For `Cc1n[nH]c(C)c1Cc1sc2c(c1C(=O)N1C[C@H](O)CO1)c(=O)n(C)c(=O)n2CC(C)C`, the “activity change, negative = cytotoxicity” value was 0.595%.

In the case of `CCCc1nn(C)c2c(=O)[nH]c(-c3cc(S(=O)(=O)N4CCN(C)CC4)ccc3OCC)nc12`, the Potency result was “inactive”.

Take `NNCCc1ccccc1`: the “activity change, negative = cytotoxicity” value is -12%.
